Source: PubChem BioAssay (NCI)
The panel holds about 79,000 compounds, 15% with a hit somewhere; the sample as a whole holds those more often. Values without a mark were called inactive. Calls of active or inactive are those of the source. No stated cut-off is given here; in the data, active means growth inhibition above about 70%; inactive means the rest.

Assay: NCI Yeast Anticancer Drug Screen. Data for the cln2 rad14 strain (AID 165);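 further: 0% = growth equal to vehicle treated cultures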
Details: S. cerevisiae cln2 rad14 strain, at 50.0 µM, active compounds read high
Summary of the method: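 Strain: cln2 rad14 yeast, altered in cell cycle control and DNA damage repair. Read-out: growth inhibition vs vehicle.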

SMILES | growth inhibition [%]
CCc1cc2c(c3c1CCC3=O)CC1(Cc3ccc(C)cc3C1)C2 (centres undefined) | -21.6
COC(=S)OC1CC(n2cnc3c(N)ncnc32)OC1CO[Si](C)(C)C(C)(C)C (centres undefined) | -1.2
Clc1cccc2nsnc12 | -49
COC(=O)CCC(N)C(=O)NC(Cc1ccccc1)C(=O)NC(C)C(=O)NC1C(O)OC(CO)C(O)C1O (centres undefined) | -0.65
O=C(Nc1ccccc1-c1n[nH]c(=S)[nH]c1=O)C(F)(F)F | -7.35
c1ccc(SC2CCSc3ccccc3C2Sc2ccccc2)cc1 (centres undefined) | 3.65
CCOC(SCC)C(O)C(O)C(O)C(O)CO (centres undefined) | -14.7
COc1ccc(/C(C)=N/NC(N)=S)cc1OC | 16
NC1CC(=O)c2c(Cl)sc(Cl)c21 (centres undefined) | 41.6

Assay: NCI Yeast Anticancer Drug Screen. Data for the bub3 strain (AID 167)
Details: S. cerevisiae bub3 mutant strain, at 50.0 µM, active compounds read high
Summary of the method: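 Yeast carrying a defined mutation is treated with each compound, and growth is compared with that of vehicle-exposed cells to give inhibition.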

SMILES | growth inhibition
Clc1cccc[n+]1CCc1ccccc1 | 7.55%
COC(=O)c1c(C)ccc(C)c1C(=O)c1c(C)cc(C)cc1C | 24.3%
O=C1c2ccccc2C(=O)N1CC1(C(=O)O)NCCS1(=O)=O (centres undefined) | -48.9%
CCN(CC)c1ccc2c(c1)Oc1cc(N(CC)CC)ccc1C2c1ccccc1C(=O)O | 3.6%
C[n+]1ccccc1C(O)C(O)c1cccc[n+]1C (centres undefined) | -8.45%
C(=NC12CC3CC(CC(C3)C1)C2)C1CCCCC1 | 4.8%
CCCCCCCc1cc(OC(=O)c2c(C)cc(OC)cc2O)cc(O)c1C(=O)O | -14.2%
Cc1cccc(C)c1NC(=O)Nc1cccc(O)c1 | 37.6%
CC(C)(C)OC(=O)NCC(O)CNC(=O)OC(C)(C)C | -22.9%
NC(=O)N/N=C/c1ccc(Cl)cc1Cl | 4.8%
CCN(CC)CCCNc1c2c(nc3ccc(Cl)cc13)CCCC2 | -11.8%
Cc1ccc(S(=O)(=O)CC(=O)NC(N)=O)cc1 | -1.15%
NC(N)=NC(=S)Nc1ccc(Cl)cc1 | -15.7%
O=NN(CCOS(=O)(=O)c1ccc(Br)cc1)C(=O)NC1CCCCC1 | -1.95%
CC1COC(c2cc3c(cc2Cl)OCO3)O1 (centres undefined) | -26.6%
Cc1cc(C)n(/N=C/c2ccccc2[N+](=O)[O-])c(=O)c1C#N | -2.35%
Cc1cc(C)c(-c2c(C)cc(C)c([N+](=O)[O-])c2C)c(C)c1N | 97.2% (active)
c1ccc2cc3c(cc2c1)[nH]c1ccccc13 | -25.4%
CN(C)C(=O)C1C2CCCC(CC2)C1C(=O)N(C)C (centres undefined) | 18%
N#CCN(CCc1ccccc1)CCc1ccccc1 | -0.35%

SMILES | growth inhibition
Cc1nc(-c2nc(C(=O)NCCC[S+](C)C)cs2)cs1 | -2.35%
O=c1[nH]c(Nc2cccc(CO)c2)nc2nc[nH]c12 | -15.7%
CCn1c2ccccc2c2c(-c3ccccc3)cc3c(c21)C(=O)N(c1ccccc1)C3=O | -7.9%
C=C(C#N)C1OCC2OC(C)(C)OC21 (centres undefined) | -4.8%
COc1ccc(OC)c(/C=C/C2=C(C)C(=O)CC(c3cc(OC)ccc3OC)C2C)c1 (centres undefined) | 2.35%
CC(=O)OC1[C@H](OC(C)=O)C2=C(C)[C@@H](OC(C)=O)C[C@@]2(C(C)(C)O)[C@@H](OC(C)=O)[C@H]2[C@@]1(C)[C@@H](OC(C)=O)CC(OC(C)=O)[C@]21CO1 (some centres undefined) | -32.8%
O=C1c2ccccc2-c2nc(-c3cccs3)cc3c2c1nc1ccccc13 | 25%
Cc1ccccc1NC(=O)C(=O)CC(=O)c1sc(Nc2ccccc2[N+](=O)[O-])nc1C | -0.3%
CC(C)CCC[C@@H](C)[C@H]1CC[C@H]2[C@@H]3CC[C@H]4C[C@@H](CCC=C(c5cc(Cl)c(O)c(C(=O)O)c5)c5cc(Cl)c(O)c(C(=O)O)c5)CC[C@]4(C)[C@H]3CC[C@]12C | 24.5%
Cc1cc(Cl)c(Cl)cc1NC(=O)c1c(Br)c(Br)c(Br)c(Br)c1C(=O)O | -3.2%
COC(=O)CCSSCCC(=O)OC | -21.4%
CCc1cc2c(c3c1CCC3=O)CC1(Cc3ccc(C)cc3C1)C2 (centres undefined) | -22.1%
COC(=S)OC1CC(n2cnc3c(N)ncnc32)OC1CO[Si](C)(C)C(C)(C)C (centres undefined) | 11.1%
Clc1cccc2nsnc12 | 5.15%
COC(=O)CCC(N)C(=O)NC(Cc1ccccc1)C(=O)NC(C)C(=O)NC1C(O)OC(CO)C(O)C1O (centres undefined) | -7.6%
O=C(Nc1ccccc1-c1n[nH]c(=S)[nH]c1=O)C(F)(F)F | -65.8%
c1ccc(SC2CCSc3ccccc3C2Sc2ccccc2)cc1 (centres undefined) | 0.5%
CCOC(SCC)C(O)C(O)C(O)C(O)CO (centres undefined) | -7.8%
COc1ccc(/C(C)=N/NC(N)=S)cc1OC | -13.3%
NC1CC(=O)c2c(Cl)sc(Cl)c21 (centres undefined) | 27.6%
